Results filed as inconclusive are left out. Activity calls are given as the source filed them. Unless noted, calls come from the whole dose curve; as a rule, active = well fitted curve in the direction sought with a large enough effect in the repeat runs; inconclusive = weak or mixed curves; inactive = no such curve, though single readings can be large; an effect the other way counts as inactive or inconclusive.
Experiments:
[1] = qHTS assay to identify small molecule agonists of the estrogen receptor alpha (ER-alpha) signaling pathway in the presence of an antagonist - cell viability counter screen (AID 1259386);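 note: series mostly up to about 92 µM; cells exposed to compounds for 22 h at 37 °C before the viability read; nearly all actives have a fitted effect of over 30% in size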
How it was run: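 Using estrogen-depleted VM7Luc4E2 cells, the 15-concentration compound series was applied together with 10.0nM ICI-182,780 and incubated 22hr at 37C/5% CO2. Cell viability was then scored by CellTiter-Fluor.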

[2] = target: Progesterone receptor (Homo sapiens) (UniProt P06401); experiment: qHTS assay to identify small molecule agonists of the progesterone receptor (PR) signaling pathway (AID 1346784; calls by dose curve; note: nearly all actives have a fitted effect of over 30% in size; note: potency is the fitted concentration of half-maximal effect)
Progesterone receptor (Homo sapiens), sequence (P06401 whole entry, looked up): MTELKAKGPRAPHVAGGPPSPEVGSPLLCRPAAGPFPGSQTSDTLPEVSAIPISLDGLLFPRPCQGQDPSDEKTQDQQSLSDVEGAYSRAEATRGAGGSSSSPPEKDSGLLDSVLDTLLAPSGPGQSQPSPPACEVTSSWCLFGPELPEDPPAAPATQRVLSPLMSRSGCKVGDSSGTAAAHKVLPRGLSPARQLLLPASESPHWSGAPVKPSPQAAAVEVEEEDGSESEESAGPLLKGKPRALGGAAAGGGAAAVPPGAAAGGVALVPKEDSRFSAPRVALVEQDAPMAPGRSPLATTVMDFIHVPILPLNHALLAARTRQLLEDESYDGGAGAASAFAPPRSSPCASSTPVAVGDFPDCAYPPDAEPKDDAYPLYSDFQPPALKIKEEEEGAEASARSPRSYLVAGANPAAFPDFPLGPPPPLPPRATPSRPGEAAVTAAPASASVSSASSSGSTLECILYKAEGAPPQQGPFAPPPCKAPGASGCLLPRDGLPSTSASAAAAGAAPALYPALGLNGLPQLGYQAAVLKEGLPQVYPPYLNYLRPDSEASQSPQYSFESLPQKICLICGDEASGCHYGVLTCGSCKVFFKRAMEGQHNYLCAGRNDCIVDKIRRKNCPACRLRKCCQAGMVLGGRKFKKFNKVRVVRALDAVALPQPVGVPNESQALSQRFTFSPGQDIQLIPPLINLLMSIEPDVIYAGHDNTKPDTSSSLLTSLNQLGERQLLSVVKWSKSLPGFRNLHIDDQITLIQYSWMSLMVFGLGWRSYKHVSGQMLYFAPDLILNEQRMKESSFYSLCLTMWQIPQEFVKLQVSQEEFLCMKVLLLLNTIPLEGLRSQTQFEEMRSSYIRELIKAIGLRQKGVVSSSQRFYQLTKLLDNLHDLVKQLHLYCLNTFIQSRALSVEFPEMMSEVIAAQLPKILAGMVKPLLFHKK
How it was run: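 Fluorescence from LiveBLAzer B/G FRET substrate cleavage (2 hr, RT) reported PR activation in PR-UAS-bla HEK 293T cells treated 16 hr at 37C/5% CO2 with compounds; medium contained 2% charcoal-stripped FBS.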

[3] = target: Progesterone receptor (Homo sapiens) (UniProt P06401); experiment: qHTS assay to identify small molecule antagonists of the progesterone receptor (PR) signaling pathway (AID 1346795; active = well fitted inhibition curve with a large enough effect in the signal ratio in the repeat runs, not every such curve was filed as active; the % refers to the signal ratio)
How it was run: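 Fluorescence intensity measured 2 hr after adding beta-lactamase FRET substrate to PR-UAS-bla HEK293T cells that had been co-treated 16 hr with compound and 1 nM R5020 (final concentration) in 2% charcoal-stripped FBS.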

[4] = qHTS assay to identify small molecule antagonists of the progesterone receptor (PR) signaling pathway - cell viability counter screen (AID 1346798); note: series mostly up to about 92 µM; nearly all actives have a fitted effect of over 50% in size
How it was run: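 CellTiter-Glo luminescence; PR-UAS-bla HEK293T, 3,000 cells/well; compound + R5020, 16 hr, 37C/5% CO2; 30 min RT before read.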

[5] = qHTS assay to identify small molecule antagonists of the TGF-beta/Smad signaling pathway - cell viability counter screen (AID 1346824); note: nearly all actives have a fitted effect of over 50% in size
How it was run: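 SBE-bla HEK 293T cells were plated overnight at 37 C, then given compounds in DMSO plus TGF-beta1 (added as 0.25 ng/mL solution) for 5 hr. After the bla read, CellTiter-Glo was added to the same wells and luminescence read after 30 min at room temperature.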

[6] = qHTS assay to identify small molecule agonists of the TGF-beta/Smad signaling pathway - cell viability counter screen (AID 1346829); note: top concentration of the series differs between compounds; nearly all actives have a fitted effect of over 45% in size
How it was run: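 CellTiter-Glo luminescence readout; SBE-bla HEK 293T cells, overnight plating, compound 5 hr at 37 C/5% CO2, then bla substrate 2 hr RT, then CellTiter-Glo 30 min RT.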

[7] = qHTS assay to identify small molecule agonists of the TGF-beta/Smad signaling pathway (AID 1346859; active = well fitted activation curve with a large enough effect in the signal ratio in the repeat runs, not every such curve was filed as active; the % refers to the signal ratio; note: series mostly up to about 77 µM)
How it was run: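 After overnight seeding, SBE-bla HEK 293T cells are dosed with compounds in DMSO and kept 5 hr at 37 C, 5% CO2. LiveBLAzer-type FRET substrate is then applied for 2 hr at room temperature.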

[8] = target: Thyrotropin-releasing hormone receptor (Homo sapiens) (UniProt P34981); experiment: qHTS assay to identify small molecule antagonists of the thyrotropin-releasing hormone receptor (TRHR) signaling pathway (AID 1346877; active = well fitted inhibition curve with a large enough effect in the repeat runs, not every such curve was filed as active; note: series mostly up to about 51 µM)
Thyrotropin-releasing hormone receptor (Homo sapiens), sequence (P34981 whole entry, looked up): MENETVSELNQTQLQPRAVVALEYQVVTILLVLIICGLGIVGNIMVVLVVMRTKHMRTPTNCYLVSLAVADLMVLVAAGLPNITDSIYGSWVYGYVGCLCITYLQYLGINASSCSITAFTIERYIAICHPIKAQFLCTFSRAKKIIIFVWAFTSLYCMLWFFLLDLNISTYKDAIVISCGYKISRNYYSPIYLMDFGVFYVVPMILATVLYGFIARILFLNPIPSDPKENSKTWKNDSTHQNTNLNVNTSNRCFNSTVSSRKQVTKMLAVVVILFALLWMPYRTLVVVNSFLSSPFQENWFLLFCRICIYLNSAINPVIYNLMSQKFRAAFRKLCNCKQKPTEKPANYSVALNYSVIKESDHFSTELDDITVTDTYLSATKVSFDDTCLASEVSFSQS
How it was run: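 Calcium signal in dye-loaded TRHR/HEK293 cells; compounds added 5 min before TRH (1 nM final); fluorescence monitored 3 min at 1 s steps.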

[9] = target: Thyrotropin-releasing hormone receptor (Homo sapiens) (UniProt P34981); experiment: qHTS assay to identify small molecule agonists of the thyrotropin-releasing hormone receptor (TRHR) signaling pathway (AID 1346891; calls by dose curve;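 note: HEK293 cells expressing TRHR with calcium dye readout; series mostly up to about 58 µM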)
How it was run: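 Compounds were tested as agonists at 15 concentrations, in triplicate, on TRHR-Hek293 cells; calcium-sensitive dye fluorescence was recorded for 3 min following addition.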

[10] = qHTS assay to identify small molecule agonists of the progesterone receptor (PR) signaling pathway - cell viability counter screen (AID 1346799; calls by dose curve; note: nearly all actives have a fitted effect of over 45% in size)
How it was run: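 In parallel with the beta-lactamase readout, cytotoxicity toward PR-UAS-bla HEK293T cells was measured by CellTiter-Glo luminescence following 16 hr compound incubation in 2% charcoal-stripped FBS medium.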
% is set by controls: 0 for no effect and ±100 for the full control effect.

CC1=NS(=O)(=O)c2cc(Cl)ccc2N1
inactive: Potency [1] | Potency [2] | Potency [3] | Potency [4] | outcome [5] | outcome [6] | outcome [7]

C=CCCC(=O)O
inactive: Potency [1] | Potency [2] | Potency [3] | Potency [4] | outcome [5] | outcome [6] | outcome [7]

CCCCCC(C)N (stereo not given)
inactive: Potency [1] | Potency [2] | Potency [3] | Potency [4] | outcome [5] | outcome [6] | outcome [7] | outcome [8] | Potency [9]

CCCCCC(=O)OCCc1ccccc1
inactive: Potency [1] | Potency [2] | Potency [3] | Potency [4] | Potency [10] | outcome [5] | outcome [6] | outcome [8] | Potency [9]

CC(C)CCCO
inactive: Potency [1] | Potency [2] | Potency [3] | Potency [4] | outcome [5] | outcome [6] | outcome [7] | outcome [8] | Potency [9]

NC(=O)Cc1cccc2ccccc12
inactive: Potency [1] | Potency [2] | Potency [3] | Potency [4] | outcome [5] | outcome [6] | outcome [7] | outcome [8] | Potency [9]

O=CN(CCO)CCO
inactive: Potency [1] | Potency [2] | Potency [3] | Potency [4] | outcome [5] | outcome [6] | outcome [7] | outcome [8] | Potency [9]

C[C@H]1[C@H](NC(=O)/C(=N/OC(C)(C)C(=O)O)c2csc(N)n2)C(=O)N1S(=O)(=O)O (stereo in doubt)
inactive: Potency [1] | Potency [2] | Potency [3] | Potency [4] | Potency [10] | outcome [6] | outcome [7]

CCCCN1C=CN(C)C1
inactive: activity change, negative = cytotoxicity [1] 0.508% [at 19 µM] | activity change, negative = inhibition [3] 3.82% [at 18.9 µM] | activity change, negative = cytotoxicity [4] -2.54% [at 18.9 µM] | viability change, negative = cytotoxic [5] -11.6% [at 15.8 µM] | activity change, negative = cytotoxicity [6] -1.56% [at 15.8 µM] | activation [7] 4.63% [at 15.8 µM]
active: Potency [2] 2460 nM

Cc1ccc(-c2ccccc2C#N)cc1
inactive: Potency [1] | Potency [2] | Potency [3] | Potency [4] | outcome [5] | outcome [6] | outcome [7] | outcome [8] | Potency [9]

COc1ccccc1OCC1CNC(=O)O1 (stereo not given)
inactive: Potency [1] | Potency [2] | Potency [3] | Potency [4] | Potency [10] | outcome [5] | outcome [7] | outcome [8] | Potency [9]

CCN1CCOCC1
inactive: Potency [1] | Potency [2] | Potency [3] | Potency [4] | Potency [10] | outcome [5] | outcome [6] | outcome [8] | Potency [9]

CC(C)C(=O)OC(=O)C(C)C
inactive: Potency [1] | Potency [2] | Potency [3] | Potency [4] | outcome [5] | outcome [6] | outcome [7] | outcome [8] | Potency [9]

CCOC(=O)COC(=O)c1ccccc1C(=O)OCC
inactive: Potency [1] | Potency [2] | Potency [3] | Potency [4] | Potency [10] | outcome [5] | outcome [6] | outcome [8] | Potency [9]

CC(=O)C1CCCCC1=O (stereo not given)
inactive: Potency [1] | Potency [2] | Potency [3] | Potency [4] | outcome [5] | outcome [6] | outcome [7] | outcome [8] | Potency [9]

CCCOC(=O)CC
inactive: Potency [1] | Potency [2] | Potency [3] | Potency [4] | outcome [5] | outcome [6] | outcome [7] | outcome [8] | Potency [9]

C=COC(=O)C(C)(CC)CCC(C)C (stereo not given)
inactive: Potency [1] | Potency [2] | Potency [3] | Potency [4] | outcome [5] | outcome [6] | outcome [8] | Potency [9]

Cc1onc(-c2c(Cl)cccc2Cl)c1C(=O)Cl
inactive: Potency [1] | Potency [2] | Potency [3] | Potency [4] | outcome [5] | outcome [6] | outcome [7] | outcome [8] | Potency [9]

CCCCOCCOC(=O)COc1cc(Cl)c(Cl)cc1Cl
inactive: Potency [1] | Potency [2] | Potency [3] | Potency [4] | outcome [5] | outcome [6] | outcome [7] | outcome [8] | Potency [9]

CCOC(=O)OC(C)OC1=C(C(=O)Nc2ccccn2)N(C)S(=O)(=O)c2ccccc21 (stereo not given)
inactive: Potency [1] | Potency [2] | Potency [3] | Potency [4] | outcome [5] | outcome [6] | outcome [8] | Potency [9]

CC12CCC(C(=O)C1=O)C2(C)C (stereo not given)
inactive: Potency [1] | Potency [2] | Potency [3] | Potency [4] | outcome [5] | outcome [6] | outcome [7] | outcome [8] | Potency [9]

O=C(O)CCSCCC(=O)O
inactive: Potency [1] | Potency [2] | Potency [3] | Potency [4] | outcome [5] | outcome [6] | outcome [7]

CCC1C(=O)OCC1Cc1cncn1C (stereo not given)
inactive: Potency [1] | Potency [2] | Potency [3] | Potency [4] | outcome [5] | outcome [6] | outcome [7] | outcome [8] | Potency [9]

CC(C)[C@H]1CC[C@@H](C)CC1=O
inactive: Potency [1] | Potency [2] | Potency [3] | Potency [4] | Potency [10] | outcome [6] | outcome [7]

CC[C@H]1OC(=O)[C@H](C)[C@@H](O[C@H]2C[C@@](C)(OC)[C@@H](O)[C@H](C)O2)[C@H](C)[C@@H](O[C@@H]2O[C@H](C)C[C@H](N(C)C)[C@H]2O)[C@](C)(OC)C[C@@H](C)C(=O)[C@H](C)[C@@H](O)[C@]1(C)O
inactive: Potency [1] | Potency [2] | Potency [3] | Potency [4] | outcome [5] | outcome [6] | outcome [7] | outcome [8] | Potency [9]

CC1(C)[C@@H]2CC[C@@]1(C)[C@H](O)C2
inactive: Potency [1] | Potency [2] | Potency [3] | Potency [4] | outcome [5] | outcome [6] | outcome [7] | outcome [8] | Potency [9]

CCCn1cc[n+](C)c1C
inactive: Potency [1] | Potency [2] | Potency [3] | Potency [4] | outcome [5] | outcome [6] | outcome [7]

c1coc(CNc2ncnc3nc[nH]c23)c1
inactive: Potency [1] | Potency [2] | Potency [3] | Potency [4] | outcome [5] | outcome [6] | outcome [7] | outcome [8] | Potency [9]

CCCCN(CCC(=O)OCC)C(C)=O
inactive: Potency [1] | Potency [2] | Potency [3] | Potency [4] | Potency [10] | outcome [5] | outcome [6] | outcome [8] | Potency [9]

c1ccc2sc(SN3CCOCC3)nc2c1
inactive: Potency [1] | Potency [2] | Potency [3] | Potency [4] | outcome [5] | outcome [6] | outcome [7] | outcome [8] | Potency [9]

CN(C)CCCCCCN(C)C
inactive: Potency [1] | Potency [2] | Potency [3] | Potency [4] | outcome [5] | outcome [6] | outcome [8] | Potency [9]

Nc1c2c(nc3c1CCC3)CCCC2
inactive: Potency [1] | Potency [2] | Potency [3] | Potency [4] | outcome [5] | outcome [6] | outcome [7] | outcome [8] | Potency [9]

CCC(C)(CCCC(C)C)OC(C)=O (stereo not given)
inactive: Potency [1] | Potency [2] | Potency [3] | outcome [5] | outcome [6] | outcome [7]

O=C(O)CC(C(=O)O)S(=O)(=O)O (stereo not given)
inactive: Potency [1] | Potency [2] | Potency [3] | Potency [10] | outcome [5] | outcome [6] | outcome [8] | Potency [9]

CC1=NN(c2cccc(S(=O)(=O)O)c2)C(=O)C1
inactive: Potency [1] | Potency [2] | Potency [3] | outcome [5] | outcome [6] | outcome [7] | outcome [8] | Potency [9]

Cc1ncc(COP(=O)(O)O)c(C=O)c1O
inactive: Potency [1] | Potency [2] | Potency [3] | Potency [10] | outcome [5] | outcome [6] | outcome [7] | outcome [8] | Potency [9]

CCCCCCCCN1CCCC1=O
inactive: Potency [1] | Potency [2] | Potency [3] | Potency [10] | outcome [5] | outcome [6] | outcome [7] | outcome [8] | Potency [9]

CC(C)(C)c1ccc(-c2ccc(C(C)(C)C)cc2)cc1
inactive: Potency [1] | Potency [2] | Potency [3] | Potency [10] | outcome [5] | outcome [6] | outcome [7] | outcome [8] | Potency [9]
